Results published in paper PMC5515408, “Sequence-specific DNA binding by MYC/MAX to low-affinity non-E-box motifs”.
Whole data set: some 5,000 sequences, median “log2 normalized fluorescence” near 0.089, cut for the highest 2% near 0.81. For the sample, the highest values were picked, then their nearest neighbours and some sequences at random.

The sequences below were run against MYC (p64);MAX (p21), in MYC:MAX (human;human, UniProt P01106-1;P61244-2 1-439;1-151, |) (assay: protein-binding microarray (anti-MAX antibody); PBM: 15 mM Tris-HCl pH 7.5, 100 mM KCl, 0.075% NP40, 7.5 mM beta-mercaptoethanol, 375 ng/ul BSA, 8 ng/ul poly(dA-dT):(dA-dT), 550 ng complex, 60 min, room tempe; high values mean tight binding). Details: protein: recombinant;recombinant; tags: 6xHis;6xHis; copies: 1;1; label: 3' end of printed strand (linker) attached to glass slide; dsDNA, one strand shown.
Chain of MYC (p64);MAX (p21), in MYC:MAX (P01106 16-454, chain 1 of 2): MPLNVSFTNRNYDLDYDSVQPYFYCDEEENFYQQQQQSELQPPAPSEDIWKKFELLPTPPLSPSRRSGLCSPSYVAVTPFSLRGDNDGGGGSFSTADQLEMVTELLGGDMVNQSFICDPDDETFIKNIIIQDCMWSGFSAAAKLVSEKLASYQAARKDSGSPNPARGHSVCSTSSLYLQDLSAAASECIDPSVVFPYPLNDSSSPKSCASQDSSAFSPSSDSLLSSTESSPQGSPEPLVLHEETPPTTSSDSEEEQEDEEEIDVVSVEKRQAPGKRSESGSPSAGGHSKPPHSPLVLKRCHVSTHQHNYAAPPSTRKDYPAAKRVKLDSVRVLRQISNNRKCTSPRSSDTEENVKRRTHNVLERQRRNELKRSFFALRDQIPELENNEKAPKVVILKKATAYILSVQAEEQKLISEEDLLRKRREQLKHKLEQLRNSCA
Chain of MYC (p64);MAX (p21), in MYC:MAX (P61244 other isoform, or with tags, fused parts or gaps |, chain 2 of 2): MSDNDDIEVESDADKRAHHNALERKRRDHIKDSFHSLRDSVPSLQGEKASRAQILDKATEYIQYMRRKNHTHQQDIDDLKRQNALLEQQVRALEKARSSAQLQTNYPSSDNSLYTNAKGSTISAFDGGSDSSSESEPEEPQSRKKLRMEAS
Summary of the method: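 For each of ~5000 unique double-stranded 12-nt sequences, spotted in triplicate on a custom Agilent glass array, binding of His-tagged human MYC:MAX or MAX:MAX dimers is reported as log2 normalized fluorescence. The dimers (550 ng, E. coli-expressed) were incubated for 60 min at room temperature in Tris-KCl buffer, pH 7.5, with NP40, BSA and poly(dA-dT) competitor. Detection used anti-MAX and secondary antibodies with a 543 nm scan.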
For “CCGGCTGATGAGCAGTATTAATAGCTAAGATTACTATATCGACG”, the binding signal was -0.0208 log2 normalized fluorescence.
In the case of “CCGGCTCACACGAGGTTTTAATAGCTAAGATTACTATATCGACG”, the binding signal is reported as 0.866 log2 normalized fluorescence.
“CCGGCTGACCATTGGTATTAATAGCTAAGATTACTATATCGACG” was tested, and the binding signal was 0.0788 log2 normalized fluorescence.
With “CCGGCTGATGGTCCGTATTAATAGCTAAGATTACTATATCGACG” the binding signal was 0.278 log2 normalized fluorescence.
With “CCGGCTGACACGTGCCCTTAATAGCTAAGATTACTATATCGACG” the binding signal was 0.7 log2 normalized fluorescence.
With “CCGGCTCTTACGTGGTATTAATAGCTAAGATTACTATATCGACG” the binding signal was 0.358 log2 normalized fluorescence.
“CCGGCGCACACGTGCTATTAATAGCTAAGATTACTATATCGACG” was tested, and the binding signal was 0.875 log2 normalized fluorescence.
With “CCGGCTTACACGTGGAATTAATAGCTAAGATTACTATATCGACG” the binding signal was 0.667 log2 normalized fluorescence.
“CCGGCGCACACGTGGTATTAATAGCTAAGATTACTATATCGACG” was tested, and the binding signal was 0.906 log2 normalized fluorescence.
In the case of “CCGGCTGGCACCTGGCATTAATAGCTAAGATTACTATATCGACG”, the binding signal is reported as 0.319 log2 normalized fluorescence.
With “CCGGCTGACCTGACGTATTAATAGCTAAGATTACTATATCGACG” the binding signal was 0.202 log2 normalized fluorescence.
For “CCGGCTGAAACCGCGTATTAATAGCTAAGATTACTATATCGACG”, the binding signal was 0.25 log2 normalized fluorescence.
In the case of “CCGGCGTCCACGTGGTATTAATAGCTAAGATTACTATATCGACG”, the binding signal is reported as 0.808 log2 normalized fluorescence.
In the case of “CCGGCTATCACGTGGTATTAATAGCTAAGATTACTATATCGACG”, the binding signal is reported as 0.71 log2 normalized fluorescence.
In the case of “CCGGCGCAAACGTGGTATTAATAGCTAAGATTACTATATCGACG”, the binding signal is reported as 0.579 log2 normalized fluorescence.
With “CCGGCAGACACATGGTATTAATAGCTAAGATTACTATATCGACG” the binding signal was 0.834 log2 normalized fluorescence.
In the case of “CCGGCTGACGGATGGTATTAATAGCTAAGATTACTATATCGACG”, the binding signal is reported as 0.302 log2 normalized fluorescence.
“CCGGCAGATACGTGGTGTTAATAGCTAAGATTACTATATCGACG” was tested, and the binding signal was 0.257 log2 normalized fluorescence.
For “CCGGCTAACACGTGATATTAATAGCTAAGATTACTATATCGACG”, the binding signal was 0.646 log2 normalized fluorescence.
“CCGGCTGGTACGTGGTCTTAATAGCTAAGATTACTATATCGACG” was tested, and the binding signal was 0.364 log2 normalized fluorescence.
“CCGGCTGAACCGCGGTATTAATAGCTAAGATTACTATATCGACG” was tested, and the binding signal was 0.103 log2 normalized fluorescence.
With “CCGGCTGAGATGCTGTATTAATAGCTAAGATTACTATATCGACG” the binding signal was -0.0512 log2 normalized fluorescence.
For “CCGGCTGACGCGTGATATTAATAGCTAAGATTACTATATCGACG”, the binding signal was 0.675 log2 normalized fluorescence.
With “CCGGCTGATCAAGGGTATTAATAGCTAAGATTACTATATCGACG” the binding signal was 0.0432 log2 normalized fluorescence.
“CCGGCTGACACGTGTGTTTAATAGCTAAGATTACTATATCGACG” was tested, and the binding signal was 0.7 log2 normalized fluorescence.
With “CCGGCGGGCACGTGGTCTTAATAGCTAAGATTACTATATCGACG” the binding signal was 0.929 log2 normalized fluorescence.
For “CCGGCGGACACGTCGTATTAATAGCTAAGATTACTATATCGACG”, the binding signal was 0.287 log2 normalized fluorescence.
“CCGGCTCGCACGTGGTATTAATAGCTAAGATTACTATATCGACG” was tested, and the binding signal was 0.665 log2 normalized fluorescence.
For “CCGGCTGAGGCTATGTATTAATAGCTAAGATTACTATATCGACG”, the binding signal was -0.0462 log2 normalized fluorescence.
For “CCGGCTGACAACTGGTTTTAATAGCTAAGATTACTATATCGACG”, the binding signal was 0.195 log2 normalized fluorescence.
“CCGGCTGACACGTGCCGTTAATAGCTAAGATTACTATATCGACG” was tested, and the binding signal was 0.783 log2 normalized fluorescence.
With “CCGGCTGACACGCGGTATTAATAGCTAAGATTACTATATCGACG” the binding signal was 0.487 log2 normalized fluorescence.
In the case of “CCGGCCACCACGTGGTATTAATAGCTAAGATTACTATATCGACG”, the binding signal is reported as 0.975 log2 normalized fluorescence.
“CCGGCTGAAGTTCAGTATTAATAGCTAAGATTACTATATCGACG” was tested, and the binding signal was 0.0781 log2 normalized fluorescence.
With “CCGGCTTACACATGCTATTAATAGCTAAGATTACTATATCGACG” the binding signal was 0.812 log2 normalized fluorescence.
“CCGGCTGATGTAATGTATTAATAGCTAAGATTACTATATCGACG” was tested, and the binding signal was 0.000857 log2 normalized fluorescence.
In the case of “CCGGCCGCCACGTGGTCTTAATAGCTAAGATTACTATATCGACG”, the binding signal is reported as 0.884 log2 normalized fluorescence.
In the case of “CCGGCGGAGACGATGTTTTAATAGCTAAGATTACTATATCGACG”, the binding signal is reported as 0.0761 log2 normalized fluorescence.
In the case of “CCGGCTTACACGTGTTATTAATAGCTAAGATTACTATATCGACG”, the binding signal is reported as 1.05 log2 normalized fluorescence.
“CCGGCTGAGGCGAAGTATTAATAGCTAAGATTACTATATCGACG” was tested, and the binding signal was 0.0114 log2 normalized fluorescence.
In the case of “CCGGCCCACACGTGGTGTTAATAGCTAAGATTACTATATCGACG”, the binding signal is reported as 0.705 log2 normalized fluorescence.
With “CCGGCTGACACGTGGGGTTAATAGCTAAGATTACTATATCGACG” the binding signal was 1 log2 normalized fluorescence.
“CCGGCTGACACGTGAATTTAATAGCTAAGATTACTATATCGACG” was tested, and the binding signal was 0.712 log2 normalized fluorescence.
With “CCGGCTGAATCAAAGTATTAATAGCTAAGATTACTATATCGACG” the binding signal was -0.00984 log2 normalized fluorescence.
“CCGGCTGACACGTGGCCTTAATAGCTAAGATTACTATATCGACG” was tested, and the binding signal was 0.897 log2 normalized fluorescence.
In the case of “CCGGCTGATGGGTTGTATTAATAGCTAAGATTACTATATCGACG”, the binding signal is reported as 0.152 log2 normalized fluorescence.
With “CCGGCTGAAACGTGGTCTTAATAGCTAAGATTACTATATCGACG” the binding signal was 0.74 log2 normalized fluorescence.
In the case of “CCGGCAGACACGTGATATTAATAGCTAAGATTACTATATCGACG”, the binding signal is reported as 0.851 log2 normalized fluorescence.
For “CCGGCTGAAGATGTGTATTAATAGCTAAGATTACTATATCGACG”, the binding signal was 0.0913 log2 normalized fluorescence.
For “CCGGCTGACACGCATTATTAATAGCTAAGATTACTATATCGACG”, the binding signal was 0.524 log2 normalized fluorescence.
“CCGGCTGAGGACGAGTATTAATAGCTAAGATTACTATATCGACG” was tested, and the binding signal was -0.00251 log2 normalized fluorescence.
With “CCGGCTGCGACGTGGTATTAATAGCTAAGATTACTATATCGACG” the binding signal was 0.41 log2 normalized fluorescence.
With “CCGGCACGCACGTGGTATTAATAGCTAAGATTACTATATCGACG” the binding signal was 0.838 log2 normalized fluorescence.
For “CCGGCTGCATCGTGGTATTAATAGCTAAGATTACTATATCGACG”, the binding signal was 0.636 log2 normalized fluorescence.
“CCGGCTTAATCGTGGTATTAATAGCTAAGATTACTATATCGACG” was tested, and the binding signal was 0.374 log2 normalized fluorescence.
With “CCGGCTGAACTCGCGTATTAATAGCTAAGATTACTATATCGACG” the binding signal was 0.276 log2 normalized fluorescence.
